An excerpt weighted towards active compounds, which were near 2.3% of everything screened.
Mcl-1 Bim block – disrupts Bim peptide binding to human Mcl-1. Q07820. Bead-based flow cytometry, Bim peptide-Mcl-1 binding. inhibition, % at 10 µM. 190,000 tested, 0.1% active. AID 1009; in the data active means inhibition above about 40%
Target sequence (Q07820 whole entry, looked up): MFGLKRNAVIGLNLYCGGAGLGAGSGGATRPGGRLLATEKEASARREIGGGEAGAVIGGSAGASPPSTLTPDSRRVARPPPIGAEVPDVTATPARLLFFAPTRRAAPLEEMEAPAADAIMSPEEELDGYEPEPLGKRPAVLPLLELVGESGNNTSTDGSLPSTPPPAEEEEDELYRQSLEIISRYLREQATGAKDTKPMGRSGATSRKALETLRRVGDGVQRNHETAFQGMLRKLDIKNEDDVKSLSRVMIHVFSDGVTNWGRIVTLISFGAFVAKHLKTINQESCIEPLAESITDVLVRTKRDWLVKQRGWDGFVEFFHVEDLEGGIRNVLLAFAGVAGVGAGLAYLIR
MCL1-BIM inh – inhibitors of human MCL1 binding to BIM-BH3 peptide | Q07820 | GST-MCL1 / FITC-Bim-BH3 fluorescence polarization | inhibition, % at 10.9 µM | 320,000 tested, 0.68% active | AID 2057;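 active means inhibition above the mean inhibition of all tested compounds plus 3 SD, set per campaign, cut at about 40% in these data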;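 further: higher means more loss of mP so more displacement of Bim peptide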
GLD-1 RNA inh – GLD-1-TGE RNA interaction inhibition (C. elegans); purified GLD-1 + fluorescein TGE RNA, fluorescence polarization; inhibition, % at 5.96 µM; 320,000 tested, 0.44% active;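 active means percent inhibition above a per-plate cutoff, the plate mean of test compounds plus 3 SD, cut at about 30% in these data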
Mcl1 Noxa PPI – Mcl-1/Noxa interaction inhibition | Q07820 | TR-FRET Mcl-1/Noxa peptide binding, 2 h | inhibition, % at 21.7 µM | 220,000 tested, 1.5% active | AID 1022;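 active means compounds that cut the protein-peptide binding signal by more than 50% relative to plate controls in a single-dose test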;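 further: His-tagged Mcl-1 with rhodamine Noxa BH3 peptide and terbium anti-His antibody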
BCLXL inh – blocks human Bcl-xL binding to Bim BH3 peptide; AID 2129; inhibition, % at 10.9 µM; 320,000 tested, 0.7% active; GST-Bcl-xL / FITC-Bim BH3 peptide fluorescence polarization;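 active means inhibition above the mean of all tested compounds plus 3 SD, cutoff set per campaign, cut at about 30% in these data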;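 further: inhibitors lower millipolarization by displacing the labeled peptide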
Target sequence (Q07817 whole entry, looked up): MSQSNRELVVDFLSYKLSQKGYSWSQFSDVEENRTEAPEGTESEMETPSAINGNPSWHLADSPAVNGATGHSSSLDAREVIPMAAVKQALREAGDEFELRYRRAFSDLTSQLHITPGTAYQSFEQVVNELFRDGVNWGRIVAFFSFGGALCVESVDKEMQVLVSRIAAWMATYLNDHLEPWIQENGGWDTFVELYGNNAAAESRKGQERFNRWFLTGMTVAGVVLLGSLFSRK
Mcl1 Bid PPI – disrupts binding of human Mcl-1 to Bid peptide | Q07820 | TR-FRET Mcl-1/Bid-Dy647 peptide binding, 1536-well | inhibition, % at 21.7 µM | 220,000 tested, 0.97% active | AID 1021;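 active means compounds that cut the binding signal by more than half at the single screening dose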;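 further: His-tagged Mcl-1 with europium anti-His antibody binding Bid BH3 peptide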
A number is an active result.

How did c1ccc2c(c1)nc(N1CCOCC1)c1nnnn12 do in these assays?
Mcl-1 Bim block: inactive; MCL1-BIM inh: inactive; GLD-1 RNA inh: inactive; Mcl1 Noxa PPI: inactive; BCLXL inh: 43.4; Mcl1 Bid PPI: inactive

What do the screens show for `CCOc1cc(S(=O)(=O)NCc2cccnc2)c(C)cc1C`?
Mcl-1 Bim block: inactive; MCL1-BIM inh: inactive; GLD-1 RNA inh: inactive; Mcl1 Noxa PPI: inactive; BCLXL inh: inactive; Mcl1 Bid PPI: inactive

What do the screens show for `O=C(CSc1nnc(-c2ccncc2)n1-c1ccc(F)cc1)NC(=O)NCc1ccco1`?
Mcl-1 Bim block: inactive; MCL1-BIM inh: inactive; GLD-1 RNA inh: inactive; Mcl1 Noxa PPI: 63; BCLXL inh: inactive; Mcl1 Bid PPI: inactive

Results for CC1CCCCC1NC(=O)c1ccc2c(c1)[nH]c(=O)n2C1CCCC1 (stereo not drawn) ?
Mcl-1 Bim block: inactive; MCL1-BIM inh: inactive; GLD-1 RNA inh: inactive; Mcl1 Noxa PPI: 82; BCLXL inh: inactive; Mcl1 Bid PPI: inactive

How did O=C(CCC(=O)c1cccs1)Nc1ccc(N2CCCCC2)cc1 do in these assays?
Mcl-1 Bim block: inactive; MCL1-BIM inh: inactive; GLD-1 RNA inh: inactive; Mcl1 Noxa PPI: 57; BCLXL inh: inactive; Mcl1 Bid PPI: inactive

What do the screens show for `O=S(=O)(Nc1cccnc1)c1ccc(Br)c2ccccc12`?
MCL1-BIM inh: inactive; GLD-1 RNA inh: inactive; BCLXL inh: inactive

How did COC(=O)c1ccc(C2C(C(=O)c3ccco3)=C(O)C(=O)N2CC2CCCO2)cc1 (stereo not drawn) do in these assays?
MCL1-BIM inh: inactive; GLD-1 RNA inh: inactive; BCLXL inh: inactive

Results for COC(=O)c1ccc2c(c1O)C(=O)c1ccccc1C2=O ?
Mcl-1 Bim block: inactive; MCL1-BIM inh: inactive; GLD-1 RNA inh: inactive; Mcl1 Noxa PPI: 57.6; BCLXL inh: inactive; Mcl1 Bid PPI: inactive

How did Cc1ccc2c(Cl)cc(Cl)c(OCC(=O)NCc3ccco3)c2n1 do in these assays?
Mcl-1 Bim block: inactive; Mcl1 Noxa PPI: 93.6; Mcl1 Bid PPI: inactive

What do the screens show for `COc1cc(NC(=O)CSc2nccc(C)n2)c(C)cc1[N+](=O)[O-]`?
Mcl-1 Bim block: inactive; MCL1-BIM inh: inactive; GLD-1 RNA inh: inactive; Mcl1 Noxa PPI: 56.6; BCLXL inh: inactive; Mcl1 Bid PPI: inactive

Results for COc1ccc(-c2ccc(-c3nnn(CC(=O)N4CCOCC4)n3)cc2)cc1 ?
Mcl-1 Bim block: inactive; MCL1-BIM inh: inactive; GLD-1 RNA inh: inactive; Mcl1 Noxa PPI: inactive; BCLXL inh: inactive; Mcl1 Bid PPI: inactive

Results for CN(C)c1ccc(NS(=O)(=O)c2cccc(Cl)c2)cc1 ?
Mcl-1 Bim block: inactive; MCL1-BIM inh: inactive; GLD-1 RNA inh: inactive; Mcl1 Noxa PPI: 83.9; BCLXL inh: inactive; Mcl1 Bid PPI: inactive

Results for CC(C)CN1C(=O)c2ccc(NC(=O)c3cccs3)cc2C1=O ?
Mcl-1 Bim block: inactive; MCL1-BIM inh: inactive; GLD-1 RNA inh: inactive; Mcl1 Noxa PPI: inactive; BCLXL inh: inactive; Mcl1 Bid PPI: inactive

Results for CCN(c1ccc(NC(=O)COC(=O)/C=C/c2cccs2)cc1)C(C)C ?
Mcl-1 Bim block: inactive; MCL1-BIM inh: inactive; GLD-1 RNA inh: inactive; Mcl1 Noxa PPI: 84; BCLXL inh: inactive; Mcl1 Bid PPI: inactive

What do the screens show for `COc1cc(/C=N/NC(=O)c2ccc(CSc3nc4ccccc4[nH]3)cc2)ccc1O`?
Mcl-1 Bim block: inactive; MCL1-BIM inh: inactive; GLD-1 RNA inh: inactive; Mcl1 Noxa PPI: 62; BCLXL inh: inactive; Mcl1 Bid PPI: inactive

What do the screens show for `Cn1cc(CN2C[C@]3(C)C[C@H]2CC(C)(C)C3)c(-c2ccc3c(c2)OCCO3)n1`?
Mcl-1 Bim block: 50; MCL1-BIM inh: inactive; GLD-1 RNA inh: inactive; Mcl1 Noxa PPI: inactive; BCLXL inh: inactive; Mcl1 Bid PPI: inactive

Results for O=C(Nc1ccc(Br)cn1)c1cccc2c1-c1ccccc1C2=O ?
Mcl-1 Bim block: inactive; MCL1-BIM inh: inactive; GLD-1 RNA inh: inactive; Mcl1 Noxa PPI: inactive; BCLXL inh: inactive; Mcl1 Bid PPI: inactive

Results for CC1=NN(c2ccc(C)cc2)C(=O)/C1=C\c1ccc(Br)s1 ?
Mcl-1 Bim block: 92; MCL1-BIM inh: inactive; GLD-1 RNA inh: inactive; Mcl1 Noxa PPI: inactive; BCLXL inh: inactive; Mcl1 Bid PPI: inactive

How did O=C1N=c2ccc(Br)cc2=C1c1sc(=S)n(NS(=O)(=O)c2ccccc2)c1O do in these assays?
Mcl-1 Bim block: inactive; MCL1-BIM inh: inactive; GLD-1 RNA inh: inactive; Mcl1 Noxa PPI: 83.1; BCLXL inh: inactive; Mcl1 Bid PPI: 52.0

How did Cc1ccc(S(=O)(=O)n2c3ccc(F)cc3c3nc(C)sc32)cc1 do in these assays?
Mcl-1 Bim block: inactive; MCL1-BIM inh: inactive; GLD-1 RNA inh: inactive; Mcl1 Noxa PPI: inactive; BCLXL inh: inactive; Mcl1 Bid PPI: inactive

How did Cc1ccc(S(=O)(=O)NN2C(=O)/C(=C/c3cccn3C)SC2=S)cc1 do in these assays?
Mcl-1 Bim block: inactive; MCL1-BIM inh: inactive; GLD-1 RNA inh: inactive; Mcl1 Noxa PPI: 54; BCLXL inh: inactive; Mcl1 Bid PPI: inactive

How did O=C1OCCN1C(=O)[C@H]1[C@H](c2ccc(F)cc2)C(c2ccc(F)cc2)=NN1c1ccccc1 do in these assays?
Mcl-1 Bim block: 60; MCL1-BIM inh: inactive; GLD-1 RNA inh: inactive; Mcl1 Noxa PPI: inactive; BCLXL inh: inactive; Mcl1 Bid PPI: inactive

What do the screens show for `O=C(NNC(=S)NCc1ccccc1)c1ccc(Br)cc1`?
MCL1-BIM inh: inactive; GLD-1 RNA inh: inactive; BCLXL inh: inactive

How did Clc1nc(Cl)nc(N(c2ccccc2)c2ccccc2)n1 do in these assays?
Mcl-1 Bim block: inactive; MCL1-BIM inh: inactive; GLD-1 RNA inh: inactive; Mcl1 Noxa PPI: inactive; BCLXL inh: inactive; Mcl1 Bid PPI: 51

How did COc1ccc(/C=C/C(=O)c2ccc(OC)cc2OC)c(OC)c1 do in these assays?
Mcl-1 Bim block: inactive; MCL1-BIM inh: inactive; GLD-1 RNA inh: inactive; Mcl1 Noxa PPI: inactive; BCLXL inh: inactive; Mcl1 Bid PPI: inactive

Results for CCc1nc2sc3c(O)cc(=O)[nH]c3c2cc1C ?
Mcl-1 Bim block: inactive; MCL1-BIM inh: inactive; GLD-1 RNA inh: inactive; Mcl1 Noxa PPI: inactive; BCLXL inh: inactive; Mcl1 Bid PPI: inactive

Results for Cc1cc([N+](=O)[O-])cc2c1NC(=O)C2(O)N1CCOCC1 (stereo not drawn) ?
Mcl-1 Bim block: inactive; MCL1-BIM inh: inactive; GLD-1 RNA inh: inactive; Mcl1 Noxa PPI: inactive; BCLXL inh: inactive; Mcl1 Bid PPI: inactive

What do the screens show for `C=C(C)C(=O)Nc1cccc(C2=NOC3(C2)C[C@@H](C(N)=O)N(C(=O)CCCCC)C3)c1` (stereo partly drawn)?
MCL1-BIM inh: inactive; GLD-1 RNA inh: inactive; Mcl1 Noxa PPI: 69; BCLXL inh: inactive; Mcl1 Bid PPI: inactive

Results for CN(C(=O)COc1ncnc2sccc12)c1ccccc1 ?
Mcl-1 Bim block: inactive; MCL1-BIM inh: inactive; GLD-1 RNA inh: inactive; Mcl1 Noxa PPI: inactive; BCLXL inh: inactive; Mcl1 Bid PPI: inactive

What do the screens show for `Cc1ccc(NC(=O)NCCN2CCCCC2)cc1Cl`?
MCL1-BIM inh: inactive; GLD-1 RNA inh: inactive; BCLXL inh: inactive

What do the screens show for `O=C(Cc1ccc([N+](=O)[O-])cc1)c1ccc(O)cc1O`?
MCL1-BIM inh: inactive; GLD-1 RNA inh: inactive; Mcl1 Noxa PPI: inactive; BCLXL inh: inactive; Mcl1 Bid PPI: inactive

How did O=C(Nc1ccccc1)Nc1ccc2snnc2c1 do in these assays?
Mcl-1 Bim block: inactive; MCL1-BIM inh: inactive; GLD-1 RNA inh: inactive; Mcl1 Noxa PPI: inactive; BCLXL inh: inactive; Mcl1 Bid PPI: inactive

High-throughput results: PubChem BioAssay, several laboratories
